Laboratory results reported in PubChem BioAssay AID1159580 (chemical genetic matrix, 2015).
Screen size: about 5,500 compounds; about 2,000 (36%) were called active. About 18% were inconclusive and are not listed. Rule as the data show it: active = normalized growth mostly below about 0.91 (no sharp cut-off); inconclusive = no clear call, values can overlap the other calls; inactive = mostly above about 0.92. Some of the results follow.

Test: chemical genetic growth profiling, strain panel (AID 1159580);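 also: tested at 20 µM; growth read once vehicle control cultures reached saturation at 30 °C; 1 = growth at the plate median or of vehicle wells; lower values mean less growth of the strain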
Conditions: growth OD

Measured: normalized growth

O=C(/C=C/C=C/c1ccc2c(c1)OCO2)N1CCCCC1
active: S. cerevisiae deletion strains, locus YKR001C, strain vps1, active compounds read low 0.796 | S. cerevisiae deletion strains, locus YLR221C, strain rsa3, active compounds read low 0.9 | S. cerevisiae deletion strains, locus YLR262C, strain YPT6 (second series), active compounds read low 0.71 | S. cerevisiae deletion strains, locus YLR268W, strain sec22, active compounds read low 0.807 | S. cerevisiae deletion strains, locus YLR320W, strain mms22, active compounds read low 0.808 | S. cerevisiae deletion strains, locus YLR342W, strain FKS1 (second series), active compounds read low 0.781 | S. cerevisiae deletion strains, locus YLR342W, strain FKS1, active compounds read low 0.851 | S. cerevisiae deletion strains, locus YLR418C, strain cdc73, active compounds read low 0.701 | S. cerevisiae deletion strains, locus YNL071W, strain lat1, active compounds read low 0.674 | S. cerevisiae deletion strains, locus YNL307C, strain MCK1, active compounds read low 0.729 | S. cerevisiae deletion strains, locus YOR184W, strain ser1, active compounds read low 0.753 | S. cerevisiae deletion strains, locus YOR270C, strain vph1, active compounds read low 0.633 | S. cerevisiae deletion strains, locus YPL051W, strain arl3, active compounds read low 0.896 | S. cerevisiae deletion strains, locus YPR163C, strain tif3, active compounds read low 0.856
inactive: S. cerevisiae deletion strains, locus YJR075W, strain HOC1, active compounds read low 0.9 | S. cerevisiae deletion strains, locus YKL009W, strain mrt4, active compounds read low 0.886 | S. cerevisiae deletion strains, locus YKL068W, active compounds read low 0.966 | S. cerevisiae deletion strains, locus YKL085W, strain MDH1 (second series), active compounds read low 0.953 | S. cerevisiae deletion strains, locus YKL085W, strain MDH1, active compounds read low 0.953 | S. cerevisiae deletion strains, locus YKL160W, strain elf1, active compounds read low 0.919 | S. cerevisiae deletion strains, locus YKL190W, strain CNB1, active compounds read low 0.974 | S. cerevisiae deletion strains, locus YKR026C, strain gcn3, active compounds read low 0.992 | S. cerevisiae deletion strains, locus YKR091W, strain srl3, active compounds read low 0.977 | S. cerevisiae deletion strains, locus YLL001W, strain dnm1, active compounds read low 0.935 | S. cerevisiae deletion strains, locus YLL026W, active compounds read low 0.956 | S. cerevisiae deletion strains, locus YLL041C, strain sdh2, active compounds read low 0.964 | S. cerevisiae deletion strains, locus YLR027C, strain aat2, active compounds read low 0.945 | S. cerevisiae deletion strains, locus YLR039C, strain RIC1, active compounds read low 0.72 | S. cerevisiae deletion strains, locus YLR058C, strain SHM2, active compounds read low 0.968 | S. cerevisiae deletion strains, locus YLR102C, strain apc9, active compounds read low 0.94 | S. cerevisiae deletion strains, locus YLR113W, strain HOG1, active compounds read low 0.973 | S. cerevisiae deletion strains, locus YLR258W, strain gsy2, active compounds read low 0.92 | S. cerevisiae deletion strains, locus YLR262C, strain YPT6, active compounds read low 0.785 | S. cerevisiae deletion strains, locus YLR330W, strain CHS5, active compounds read low 0.969 | S. cerevisiae deletion strains, locus YLR357W, strain rsc2, active compounds read low 1.08 | S. cerevisiae deletion strains, locus YLR370C, strain arc18, active compounds read low 0.952 | S. cerevisiae deletion strains, locus YLR371W, strain rom2, active compounds read low 0.959 | S. cerevisiae deletion strains, locus YLR384C, strain iki3, active compounds read low 0.976 | S. cerevisiae deletion strains, locus YML016C, strain PPZ1, active compounds read low 0.961 | S. cerevisiae deletion strains, locus YML032C, strain rad52, active compounds read low 0.914 | S. cerevisiae deletion strains, locus YML120C, strain ndi1, active compounds read low 0.932 | S. cerevisiae deletion strains, locus YML124C, strain tub3, active compounds read low 0.945 | S. cerevisiae deletion strains, locus YMR058W, strain fet3, active compounds read low 0.93 | S. cerevisiae deletion strains, locus YMR078C, strain ctf18, active compounds read low 0.932 | S. cerevisiae deletion strains, locus YMR125W, strain sto1, active compounds read low 0.961 | S. cerevisiae deletion strains, locus YMR129W, active compounds read low 0.959 | S. cerevisiae deletion strains, locus YMR205C, strain PFK2, active compounds read low 0.892 | S. cerevisiae deletion strains, locus YMR223W, strain ubp8, active compounds read low 0.91 | S. cerevisiae deletion strains, locus YMR231W, strain pep5, active compounds read low 0.99 | S. cerevisiae deletion strains, locus YMR263W, strain SAP30, active compounds read low 0.921 | S. cerevisiae deletion strains, locus YMR307W, strain GAS1, active compounds read low 0.621 | S. cerevisiae deletion strains, locus YNL067W, strain RPL9B, active compounds read low 0.907 | S. cerevisiae deletion strains, locus YNL128W, strain TEP1, active compounds read low 0.991 | S. cerevisiae deletion strains, locus YNL153C, strain GIM3, active compounds read low 0.953 | S. cerevisiae deletion strains, locus YNL183C, strain NPR1, active compounds read low 0.95 | S. cerevisiae deletion strains, locus YNL209W, strain ssb2, active compounds read low 0.949 | S. cerevisiae deletion strains, locus YNL233W, strain BNI4, active compounds read low 0.89 | S. cerevisiae deletion strains, locus YNL248C, strain rpa49, active compounds read low 0.94 | S. cerevisiae deletion strains, locus YNL250W, strain rad50, active compounds read low 0.95 | S. cerevisiae deletion strains, locus YNL271C, strain bni1, active compounds read low 0.933 | S. cerevisiae deletion strains, locus YNL298W, strain CLA4, active compounds read low 0.92 | S. cerevisiae deletion strains, locus YNL322C, strain KRE1 (second series), active compounds read low 0.965 | S. cerevisiae deletion strains, locus YNL322C, strain KRE1, active compounds read low 0.981 | S. cerevisiae deletion strains, locus YNR049C, strain mso1, active compounds read low 0.977 | S. cerevisiae deletion strains, locus YNR052C, strain pop2, active compounds read low 0.963 | S. cerevisiae deletion strains, locus YOL006C, strain TOP1, active compounds read low 0.598 | S. cerevisiae deletion strains, locus YOL012C, strain htz1 1.13 | S. cerevisiae deletion strains, locus YOL147C, strain pex11, active compounds read low 0.951 | S. cerevisiae deletion strains, locus YOR001W, strain rrp6, active compounds read low 0.956 | S. cerevisiae deletion strains, locus YOR061W, strain CKA2, active compounds read low 0.979 | S. cerevisiae deletion strains, locus YOR069W, strain VPS5, active compounds read low 0.98 | S. cerevisiae deletion strains, locus YOR070C, strain gyp1, active compounds read low 0.935 | S. cerevisiae deletion strains, locus YOR080W, strain dia2, active compounds read low 0.996 | S. cerevisiae deletion strains, locus YOR083W, strain WHI5, active compounds read low 0.909 | S. cerevisiae deletion strains, locus YOR106W, strain vam3, active compounds read low 0.925 | S. cerevisiae deletion strains, locus YOR136W, strain idh2, active compounds read low 0.964 | S. cerevisiae deletion strains, locus YOR144C, strain elg1, active compounds read low 0.948 | S. cerevisiae deletion strains, locus YOR231W, strain MKK1, active compounds read low 0.982 | S. cerevisiae deletion strains, locus YOR265W, strain rbl2, active compounds read low 0.961 | S. cerevisiae deletion strains, locus YOR290C, strain snf2, active compounds read low 0.929 | S. cerevisiae deletion strains, locus YOR316C, strain cot1, active compounds read low 0.946 | S. cerevisiae deletion strains, locus YPL055C, strain LGE1, active compounds read low 0.827 | S. cerevisiae deletion strains, locus YPL078C, strain atp4, active compounds read low 0.914 | S. cerevisiae deletion strains, locus YPL106C, strain sse1, active compounds read low 0.92 | S. cerevisiae deletion strains, locus YPL240C, strain hsp82, active compounds read low 0.946 | S. cerevisiae deletion strains, locus YPL241C, strain CIN2, active compounds read low 0.969 | S. cerevisiae deletion strains, locus YPL256C, strain CLN2, active compounds read low 0.914 | S. cerevisiae deletion strains, locus YPR119W, strain clb2, active compounds read low 0.936 | S. cerevisiae deletion strains, locus YPR141C, strain kar3, active compounds read low 0.946 | S. cerevisiae deletion strains, locus YPR167C, strain met16, active compounds read low 0.948 | S. cerevisiae deletion strains, strain wtn01, active compounds read low 0.9 | S. cerevisiae strains, strain wild type, active compounds read low 0.948
